Source: PubChem BioAssay AID1159580 (chemical genetic matrix, 2015)
Several values for one entry are separate records, joined by “and”; a condition that tells them apart may be missing. Identical values can stand only once. The whole screen tested about 5,500 compounds, of which about 2,000 (36%) were called active. About 18% were inconclusive and are not listed. No stated cut-off is given here; in the data, active means normalized growth mostly below about 0.91 (no sharp cut-off); inconclusive means no clear call, values can overlap the other calls; inactive means mostly above about 0.92. The list shows a part of the results.

Assay: chemical genetic growth profiling, strain panel (AID 1159580);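 further: tested at 20 µM; growth read once vehicle control cultures reached saturation at 30 °C; 1 = growth at the plate median or of vehicle wells; lower values mean less growth of the strain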
Settings: S. cerevisiae deletion strains, growth OD

Measured: normalized growth

C[n+]1cccc(C(=O)[O-])c1
inactive: locus YAL013W, strain DEP1, hits give low values 1.01 | locus YAL021C, strain ccr4, hits give low values 1.02 | locus YAL026C, strain drs2, hits give low values 0.972 | locus YAL030W, strain snc1, hits give low values 0.982 | locus YBL061C, strain skt5, hits give low values 0.975 | locus YBR009C, strain hhf1, hits give low values 0.99 | locus YBR021W, strain FUR4, hits give low values 1 | locus YBR023C, strain chs3, hits give low values 0.963 | locus YBR171W, strain sec66, hits give low values 0.958 | locus YBR229C, strain ROT2, hits give low values 1.01 | locus YBR231C, strain swc5, hits give low values 0.97 | locus YBR279W, strain paf1, hits give low values 0.972 | locus YCL011C, strain gbp2, hits give low values 0.97 | locus YCL016C, strain dcc1, hits give low values 0.998 | locus YCL029C, strain bik1, hits give low values 0.993 | locus YCL069W, strain vba3, hits give low values 0.941 | locus YCR088W, strain abp1, hits give low values 0.963 | locus YDL005C, strain med2, hits give low values 0.952 | locus YDL035C, strain GPR1, hits give low values 1.03 | locus YDL040C, strain nat1, hits give low values 0.981 | locus YDL074C, strain BRE1, hits give low values 1.03 | locus YDL101C, strain DUN1, hits give low values 1.03 | locus YDL134C, strain PPH21, hits give low values 1.07 | locus YDL185W, strain tfp1, hits give low values 0.999 | locus YDL192W, strain arf1, hits give low values 1.01 | locus YDR001C, strain nth1, hits give low values 0.965 | locus YDR069C, strain doa4, hits give low values 0.958 | locus YDR101C, strain arx1, hits give low values 0.995 | locus YDR137W, strain rgp1, hits give low values 0.974 | locus YDR150W, strain NUM1, hits give low values 1.01 | locus YDR159W, strain sac3, hits give low values 0.97 | locus YDR162C, strain NBP2, hits give low values 1.07 | locus YDR195W, strain ref2 0.91 | locus YDR297W, strain sur2, hits give low values 0.975 | locus YDR318W, strain mcm21, hits give low values 0.994 | locus YDR334W, strain swr1, hits give low values 0.965 | locus YDR335W, strain msn5, hits give low values 0.952 | locus YDR388W, hits give low values 0.996 | locus YDR392W, strain spt3, hits give low values 0.987 | locus YDR502C, strain sam2, hits give low values 1 | locus YEL003W, strain gim4, hits give low values 0.964 | locus YEL037C, strain rad23, hits give low values 0.964 | locus YEL061C, strain CIN8 (second series), hits give low values 0.923 | locus YEL061C, strain CIN8, hits give low values 1.01 | locus YER015W, strain faa2, hits give low values 0.983 | locus YER016W, strain bim1, hits give low values 0.967 | locus YER110C, hits give low values 0.995 | locus YER111C, strain swi4, hits give low values 0.942 | locus YER155C, strain BEM2 (second series), hits give low values 0.992 | locus YER155C, strain BEM2, hits give low values 0.999 | locus YER167W, strain BCK2, hits give low values 1.02 | locus YFR010W, strain ubp6, hits give low values 0.943 | locus YGL078C, strain dbp3, hits give low values 0.997 | locus YGL086W, strain mad1, hits give low values 1 | locus YGL167C, strain pmr1, hits give low values 0.984 | locus YGL173C, strain kem1, hits give low values 0.986 | locus YGL227W, strain vid30, hits give low values 0.957 | locus YGL240W, strain doc1, hits give low values 0.972 | locus YGL248W, strain PDE1, hits give low values 1.02 | locus YGL253W, strain hxk2, hits give low values 0.955 | locus YGR078C, strain PAC10, hits give low values 1.04 | locus YGR135W, strain pre9, hits give low values 1 | locus YGR229C, strain SMI1, hits give low values 1.04 | locus YGR252W, strain gcn5, hits give low values 0.966 | locus YHR013C, strain ard1, hits give low values 0.981 | locus YHR027C, strain rpn1, hits give low values 0.992 | locus YHR030C, strain SLT2, hits give low values 1.01 and 1.03 | locus YHR079C, strain IRE1 (second series), hits give low values 1.01 | locus YHR079C, strain IRE1, hits give low values 1.02 | locus YHR094C, strain hxt1, hits give low values 0.983 | locus YHR129C, strain ARP1, hits give low values 1.02 | locus YHR142W, strain chs7, hits give low values 0.955 | locus YHR200W, strain rpn10, hits give low values 1.01 | locus YIL066C, strain RNR3, hits give low values 1.05 | locus YIL073C, strain SPO22, hits give low values 1.02 | locus YIL125W, strain kgd1, hits give low values 0.984 | locus YIR030C, strain dcg1, hits give low values 1.01 | locus YJL092W, strain hpr5, hits give low values 0.937 | locus YJL095W, strain BCK1 (second series), hits give low values 0.971 | locus YJL095W, strain BCK1, hits give low values 1.07 and 1.01 | locus YJL115W, strain asf1, hits give low values 0.956 | locus YJL129C, strain trk1, hits give low values 0.936 | locus YJL134W, strain LCB3, hits give low values 1.01 | locus YJL154C, strain vps35, hits give low values 0.948 | locus YJL164C, strain tpk1, hits give low values 0.985 | locus YJL166W, strain qcr8, hits give low values 0.961 | locus YJL168C, strain set2, hits give low values 0.999 | locus YJL187C, strain SWE1 (second series), hits give low values 1.03 | locus YJL187C, strain SWE1, hits give low values 0.97 | locus YJR043C, strain POL32, hits give low values 1.04 | locus YJR066W, strain TOR1, hits give low values 0.975 | locus YJR075W, strain HOC1, hits give low values 1.03 | locus YKL009W, strain mrt4, hits give low values 1 | locus YKL068W, hits give low values 1.01 | locus YKL085W, strain MDH1 (second series), hits give low values 1.01 | locus YKL085W, strain MDH1, hits give low values 1.01 | locus YKL160W, strain elf1, hits give low values 0.996 | locus YKR001C, strain vps1, hits give low values 0.987 | locus YKR026C, strain gcn3, hits give low values 0.952 | locus YKR091W, strain srl3, hits give low values 0.966 | locus YLL001W, strain dnm1, hits give low values 0.97 | locus YLL026W, hits give low values 0.989 | locus YLL041C, strain sdh2, hits give low values 0.963 | locus YLR027C, strain aat2, hits give low values 0.983 | locus YLR039C, strain RIC1, hits give low values 1.12 | locus YLR058C, strain SHM2, hits give low values 1.02 | locus YLR102C, strain apc9, hits give low values 0.997 | locus YLR113W, strain HOG1, hits give low values 1.04 | locus YLR221C, strain rsa3, hits give low values 0.972 | locus YLR258W, strain gsy2, hits give low values 0.971 | locus YLR262C, strain YPT6 (second series), hits give low values 0.947 | locus YLR262C, strain YPT6, hits give low values 1.12 | locus YLR268W, strain sec22, hits give low values 1.02 | locus YLR320W, strain mms22, hits give low values 0.975 | locus YLR330W, strain CHS5, hits give low values 1.02 | locus YLR342W, strain FKS1 (second series), hits give low values 1.04 | locus YLR342W, strain FKS1, hits give low values 0.948 | locus YLR357W, strain rsc2, hits give low values 0.917 | locus YLR370C, strain arc18, hits give low values 0.972 | locus YLR371W, strain rom2, hits give low values 0.994 | locus YLR384C, strain iki3, hits give low values 0.961 | locus YLR418C, strain cdc73, hits give low values 1.02 | locus YML016C, strain PPZ1, hits give low values 1.02 | locus YML032C, strain rad52, hits give low values 1.01 | locus YML120C, strain ndi1, hits give low values 0.968 | locus YML124C, strain tub3, hits give low values 0.994 | locus YMR058W, strain fet3, hits give low values 0.986 | locus YMR078C, strain ctf18, hits give low values 0.998 | locus YMR125W, strain sto1, hits give low values 0.939 | locus YMR129W, hits give low values 0.975 | locus YMR205C, strain PFK2, hits give low values 0.974 | locus YMR223W, strain ubp8, hits give low values 1 | locus YMR231W, strain pep5, hits give low values 0.975 | locus YMR263W, strain SAP30, hits give low values 1.03 | locus YMR307W, strain GAS1, hits give low values 1.02 | locus YNL067W, strain RPL9B, hits give low values 1.03 | locus YNL071W, strain lat1, hits give low values 0.961 | locus YNL153C, strain GIM3, hits give low values 1.04 | locus YNL183C, strain NPR1, hits give low values 0.981 | locus YNL209W, strain ssb2, hits give low values 0.975 | locus YNL233W, strain BNI4, hits give low values 1.03 | locus YNL248C, strain rpa49, hits give low values 0.937 | locus YNL250W, strain rad50, hits give low values 0.999 | locus YNL271C, strain bni1, hits give low values 1 | locus YNL298W, strain CLA4, hits give low values 1.02 | locus YNL307C, strain MCK1, hits give low values 1 | locus YNL322C, strain KRE1 (second series), hits give low values 0.948 | locus YNL322C, strain KRE1, hits give low values 1 | locus YNR049C, strain mso1, hits give low values 0.962 | locus YNR052C, strain pop2, hits give low values 1 | locus YOL012C, strain htz1 1.15 | locus YOL147C, strain pex11, hits give low values 0.996 | locus YOR001W, strain rrp6, hits give low values 0.933 | locus YOR061W, strain CKA2, hits give low values 1.02 | locus YOR069W, strain VPS5, hits give low values 1.01 | locus YOR070C, strain gyp1, hits give low values 0.987 | locus YOR080W, strain dia2, hits give low values 0.978 | locus YOR083W, strain WHI5, hits give low values 0.992 | locus YOR106W, strain vam3, hits give low values 0.977 | locus YOR136W, strain idh2, hits give low values 1 | locus YOR144C, strain elg1, hits give low values 0.989 | locus YOR184W, strain ser1, hits give low values 1.02 | locus YOR231W, strain MKK1, hits give low values 1.04 | locus YOR265W, strain rbl2, hits give low values 0.98 | locus YOR270C, strain vph1, hits give low values 0.931 | locus YOR290C, strain snf2, hits give low values 1.01 | locus YOR316C, strain cot1, hits give low values 1.01 | locus YPL051W, strain arl3, hits give low values 0.999 | locus YPL055C, strain LGE1, hits give low values 1.02 | locus YPL078C, strain atp4, hits give low values 0.963 | locus YPL106C, strain sse1, hits give low values 0.932 | locus YPL240C, strain hsp82, hits give low values 0.963 | locus YPL241C, strain CIN2, hits give low values 1 | locus YPL256C, strain CLN2, hits give low values 1.02 | locus YPR119W, strain clb2, hits give low values 1.02 | locus YPR141C, strain kar3, hits give low values 1.01 | locus YPR163C, strain tif3, hits give low values 0.997 | locus YPR167C, strain met16, hits give low values 1.01 | strain wtn01, hits give low values 1.01
